The results in this text go back to PubChem BioAssay (NCI).

Molecules are shown by their SMILES. The panel holds about 79,000 compounds, 15% with a hit somewhere; the sample as a whole holds those more often. A number with no mark means an inactive call. The source made the active and inactive calls. Cut-off read from the data, not from the text of the source: active = growth inhibition above about 70%; inactive = the rest.

The nature of assay [1]: NCI Yeast Anticancer Drug Screen. Data for the rad50 strain (AID 155).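 Note: 0% = growth of vehicle-only cultures of the same strain.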 The following applies: S. cerevisiae rad50 strain growth inhibition, hits give high values. A digest of the protocol:
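DNA repair mutant yeast, compound exposure, growth read-out; inhibition is taken relative to vehicle.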

A short description of assay [2]: NCI Yeast Anticancer Drug Screen. Data for the mec2-1 strain (AID 157). The settings on record: S. cerevisiae mec2-1 strain, hits give high values. A digest of the protocol:
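Each compound was tested on mec2-1 yeast, a strain altered in DNA damage repair or cell cycle control. Growth inhibition is reported relative to vehicle.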

Assay [3] is described as follows: NCI Yeast Anticancer Drug Screen. Data for the sgs1 mgt1 strain (AID 161).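 Note: 0% = growth of cultures given vehicle only.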 The settings on record: S. cerevisiae sgs1 mgt1 strain, hits give high values. The method, boiled down:
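Genetically altered yeast, compound exposure, growth inhibition relative to vehicle.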

The nature of assay [4]: NCI Yeast Anticancer Drug Screen. Data for the cln2 rad14 strain (AID 165).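 Note: 0% = growth equal to vehicle treated cultures.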 The following applies: S. cerevisiae cln2 rad14 strain, hits give high values. A digest of the protocol: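 Test compounds were added to cln2 rad14 yeast cultures; inhibition of growth was then determined by comparison with vehicle treatment.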
A short description of assay [5]: NCI Yeast Anticancer Drug Screen. Data for the bub3 strain (AID 167). The settings on record: S. cerevisiae bub3 mutant strain, hits give high values. A digest of the protocol: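 In this screen, a yeast mutant lacking normal mitotic checkpoint function is challenged with compound. Relative growth versus vehicle gives the inhibition value.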
Assay [6] is described as follows: NCI Yeast Anticancer Drug Screen. Data for the mlh1 rad18 strain (AID 175). The settings on record: S. cerevisiae mlh1 rad18 strain growth inhibition, hits give high values. A digest of the protocol:
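Inhibition values reflect reduced growth of mutant yeast versus vehicle-treated controls following compound exposure; the mutations affect DNA damage repair.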

The mark [7] stands for this setting: at 5.0 µM (retest, dose inferred, filed as 0.5).
[8] abbreviates: at 50.0 µM (retest, dose inferred, filed as 5.0).

Consider `COc1cc(/C=C(\C#N)c2ccc([N+](=O)[O-])cc2)ccc1O`, for which the growth inhibition in assay [1] (setting [7]) was -13%; in assay [1] (setting [8]), 1%; in assay [1] (at 50.0 µM), 75.4% (active); in assay [2] (setting [7]) it was -23%; in assay [2] (setting [8]), -3%; in assay [2] (at 50.0 µM), 51.2%. The growth inhibition in assay [3] (setting [7]) was -16%; in assay [3] (setting [8]), -4%; in assay [3] (at 50.0 µM), 74% (active); in assay [4] (setting [7]), -5%; in assay [4] (setting [8]), 33%; in assay [4] (at 50.0 µM), 66.5%. In addition, the growth inhibition is -20% in assay [5] (setting [7]); 50% in assay [5] (setting [8]); 81.7% (active) in assay [5] (at 50.0 µM); -35% in assay [6] (setting [7]); 57% in assay [6] (setting [8]); 64.2% in assay [6] (at 50.0 µM).

On to `CC(=O)ON=C1C=CC(=C(C#N)c2ccccc2)C=C1`, for which the growth inhibition was 44% in assay [1] (setting [7]); 99% (active) in assay [1] (setting [8]); 97.2% (active) in assay [1] (at 50.0 µM); 41% in assay [2] (setting [7]); 100% (active) in assay [2] (setting [8]); 99.1% (active) in assay [2] (at 50.0 µM). For the same compound, the growth inhibition was 46% in assay [3] (setting [7]); 100% (active) in assay [3] (setting [8]); 64.1% in assay [3] (at 50.0 µM); 88% (active) in assay [4] (setting [7]); 100% (active) in assay [4] (setting [8]); 98.2% (active) in assay [4] (at 50.0 µM). Moreover, the growth inhibition in assay [5] (setting [7]) is 72% (active); in assay [5] (setting [8]), 100% (active); in assay [5] (at 50.0 µM), 66.3%; in assay [6] (setting [7]) it was 49%; in assay [6] (setting [8]), 99% (active); in assay [6] (at 50.0 µM), 99.5% (active).

Regarding `O=C(O)CCCCC1CCCCC1.[Cu+2]`, the growth inhibition was 31% in assay [1] (setting [7]); 94% (active) in assay [1] (setting [8]); 14.7% in assay [1] (at 50.0 µM); 23% in assay [2] (setting [7]); 90% (active) in assay [2] (setting [8]); -3.1% in assay [2] (at 50.0 µM). In addition, the growth inhibition in assay [3] (setting [7]) is 13%; in assay [3] (setting [8]) it was 93% (active); in assay [3] (at 50.0 µM), 36%; in assay [4] (setting [7]), 8%; in assay [4] (setting [8]) it was 30%; in assay [4] (at 50.0 µM), 0.9%. Also, the growth inhibition in assay [5] (setting [7]) was 17%; in assay [5] (setting [8]), 91% (active); in assay [5] (at 50.0 µM), 6.2%; in assay [6] (setting [7]), 19%; in assay [6] (setting [8]) it was 94% (active); in assay [6] (at 50.0 µM) it was 1.85%.

Consider `O=C1c2cccnc2-c2nccc3c2c1nc1cc(Br)ccc13`, for which the growth inhibition in assay [1] (setting [7]) was 61%; in assay [1] (setting [8]) it was 98% (active); in assay [1] (at 50.0 µM), 88.7% (active); in assay [2] (setting [7]), 44%; in assay [2] (setting [8]), 99% (active); in assay [2] (at 50.0 µM) it was 92.2% (active). For the same compound, the growth inhibition in assay [3] (setting [7]) was 94% (active); in assay [3] (setting [8]) it was 98% (active); in assay [3] (at 50.0 µM), 89.9% (active); in assay [4] (setting [7]), 28%; in assay [4] (setting [8]), 97% (active); in assay [4] (at 50.0 µM), 88.2% (active). Further, the growth inhibition in assay [5] (setting [7]) was 88% (active); in assay [5] (setting [8]), 98% (active); in assay [5] (at 50.0 µM) it was 89.2% (active); in assay [6] (setting [7]), 58%; in assay [6] (setting [8]), 98% (active); in assay [6] (at 50.0 µM), 77.2% (active).

Regarding `CCc1nc(N)nc(N)c1-c1ccc(NCCN)c([N+](=O)[O-])c1`, the growth inhibition in assay [1] (setting [7]) is -20%; in assay [1] (setting [8]) it was -26%; in assay [1] (at 50.0 µM) it was 98.7% (active); in assay [2] (setting [7]), -3%; in assay [2] (setting [8]), 5%; in assay [2] (at 50.0 µM), 98.7% (active). In addition, the growth inhibition is -28% in assay [3] (setting [7]); -22% in assay [3] (setting [8]); 98.8% (active) in assay [3] (at 50.0 µM); -7% in assay [4] (setting [7]); -34% in assay [4] (setting [8]); 98.5% (active) in assay [4] (at 50.0 µM). For the same compound, the growth inhibition in assay [5] (setting [7]) was 2%; in assay [5] (setting [8]) it was -28%; in assay [5] (at 50.0 µM), 98% (active); in assay [6] (setting [7]), -31%; in assay [6] (setting [8]) it was -40%; in assay [6] (at 50.0 µM) it was 98.9% (active).

As for `O=C1c2ccc3ccccc3c2CN2C(=O)CCC12` (configuration not stated), the growth inhibition was 4% in assay [1] (setting [7]); 83% (active) in assay [1] (setting [8]); 25.2% in assay [1] (at 50.0 µM); -11% in assay [2] (setting [7]); 16% in assay [2] (setting [8]); -6.6% in assay [2] (at 50.0 µM). The growth inhibition is -5% in assay [3] (setting [7]); 28% in assay [3] (setting [8]); 21.7% in assay [3] (at 50.0 µM); 7% in assay [4] (setting [7]); 66% in assay [4] (setting [8]); -4.3% in assay [4] (at 50.0 µM). For the same compound, the growth inhibition in assay [5] (setting [7]) was -5%; in assay [5] (setting [8]), 39%; in assay [5] (at 50.0 µM) it was 6.2%; in assay [6] (setting [7]), 4%; in assay [6] (setting [8]), 43%; in assay [6] (at 50.0 µM), 23.5%.

As for `CC(=O)Nc1cccc2ccc(C)cc12`, the growth inhibition is 0% in assay [1] (setting [7]); 1% in assay [1] (setting [8]); -5.5% in assay [1] (at 50.0 µM); 2% in assay [2] (setting [7]); 4% in assay [2] (setting [8]); 4.85% in assay [2] (at 50.0 µM). The growth inhibition was 1% in assay [3] (setting [7]); 1% in assay [3] (setting [8]); -22.9% in assay [3] (at 50.0 µM); 1% in assay [4] (setting [7]); 5% in assay [4] (setting [8]); 71.3% (active) in assay [4] (at 50.0 µM). Also, the growth inhibition was 1% in assay [5] (setting [7]); -1% in assay [5] (setting [8]); 23.1% in assay [5] (at 50.0 µM); 0% in assay [6] (setting [7]); 2% in assay [6] (setting [8]); 41.8% in assay [6] (at 50.0 µM).

For the compound `NCCCSc1ccc(Br)cc1`, the growth inhibition is -10% in assay [1] (setting [7]); 13% in assay [1] (setting [8]); 9.6% in assay [1] (at 50.0 µM); -4% in assay [2] (setting [7]); -5% in assay [2] (setting [8]); 34.3% in assay [2] (at 50.0 µM). In addition, the growth inhibition in assay [3] (setting [7]) was -4%; in assay [3] (setting [8]), 47%; in assay [3] (at 50.0 µM), 20.1%; in assay [4] (setting [7]), 0%; in assay [4] (setting [8]), 17%; in assay [4] (at 50.0 µM), 35.1%. The growth inhibition in assay [5] (setting [7]) was -22%; in assay [5] (setting [8]), -21%; in assay [5] (at 50.0 µM) it was 8.3%; in assay [6] (setting [7]), -4%; in assay [6] (setting [8]) it was 13%; in assay [6] (at 50.0 µM), 8.5%.

For `C[CH2][Sn]([CH2]C)([O]C(=O)c1cccc(OC)c1)[O][Sn]([CH2]C)([CH2]C)[O]C(=O)c1cccc(OC)c1`, the growth inhibition was 31% in assay [1] (setting [7]); 69% in assay [1] (setting [8]); 59.5% in assay [1] (at 50.0 µM); 30% in assay [2] (setting [7]); 79% (active) in assay [2] (setting [8]); 39.2% in assay [2] (at 50.0 µM). The growth inhibition is 36% in assay [3] (setting [7]); 76% (active) in assay [3] (setting [8]); 37.5% in assay [3] (at 50.0 µM); 30% in assay [4] (setting [7]); 58% in assay [4] (setting [8]); 40.8% in assay [4] (at 50.0 µM). The growth inhibition in assay [5] (setting [7]) was 30%; in assay [5] (setting [8]), 86% (active); in assay [5] (at 50.0 µM) it was 37.5%; in assay [6] (setting [7]), 40%; in assay [6] (setting [8]), 74% (active); in assay [6] (at 50.0 µM) it was 56.5%.
